The supplement of paper PMC6555819

Assays:
Test in all cases: PBM binding z-score (relative to random genomic background probes); higher = stronger binding; sequences stand for … in GC…GCGATTGACAGCGTAGAATGAAGG
[1] = system: FXR:RXRa (NR concentration 270 nM, RXRa partner concentration 90 nM)
Procedure, shortened: (§1)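 Custom Agilent 4×180K protein-binding microarrays carried double-stranded probes. Their 34-nt variable regions held direct-repeat seeds, single-nucleotide variants, half-site ablations and random human genomic background sequences. Arrays were incubated 1 h with ligand-free nuclear receptor dimers in PBS pH 7.4, 2% milk, 0.02% Triton X-100, 1 mM DTT, 0.2 mg/mL BSA and 0.4 mg/ml salmon testes DNA. Antibodies against each partner (one per run) detected binding, and scanned fluorescence was regression-normalized. Binding z-scores use random background probes as reference.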

[2] = system: LXRa:RXRa (NR concentration 270 nM, RXRa partner concentration 90 nM)
Procedure, shortened: as §1

[3] = system: LXRa homodimer (NR concentration 270 nM)
Procedure, shortened: as §1

[4] = system: LXRb:RXRa (NR concentration 270 nM, RXRa partner concentration 90 nM)
Procedure, shortened: as §1

[5] = system: LXRb homodimer (NR concentration 270 nM)
Procedure, shortened: as §1

[6] = system: PPARa:RXRa (NR concentration 270 nM, RXRa partner concentration 90 nM)
Procedure, shortened: as §1

[7] = system: PPARg:RXRa (NR concentration 180 nM, RXRa partner concentration 90 nM)
Procedure, shortened: as §1

[8] = system: PPARg:RXRa 270nM:90nM, anti-RXR (NR concentration 270 nM, RXRa partner concentration 90 nM)
Procedure, shortened: as §1

[9] = system: PPARg:RXRa 30nM:10nM, anti-RXR (NR concentration 30 nM, RXRa partner concentration 10 nM)
Procedure, shortened: as §1

[10] = system: PPARg:RXRa 90nM:30nM, anti-RXR (NR concentration 90 nM, RXRa partner concentration 30 nM)
Procedure, shortened: as §1

Row | Sequence | PBM binding z-score [1] | PBM binding z-score [2] | PBM binding z-score [3] | PBM binding z-score [4] | PBM binding z-score [5] | PBM binding z-score [6] | PBM binding z-score [7] | PBM binding z-score [8] | PBM binding z-score [9] | PBM binding z-score [10]
1 | TCTAGCAGGCCAGAGGGTCACTCGAGAGGTACGG | 0.927 | 0.659 | -0.59 | 0.806 | -1.36 | 2.11 | 1.36 | 2.59 | 1.79 | 2.52
2 | CCTTACGAGTCACGAGGTTATAGCACGACGAGCG | 0.991 | 1.29 | 0.451 | 1.22 | 0.355 | 1.84 | 1.22 | 0.515 | -0.27 | 0.183
3 | TCTTGTAGATCAAAGGTTCAGAAAGCCGAAGCCT | 0.694 | 0.971 | 0.565 | 0.863 | 0.0761 | 2.17 | 3.23 | 5.21 | 4.26 | 5.21
4 | AGTCAAAGTTCACAAGGTAACGTAAGATTCAGCT | 6.12 | 5.7 | 3.55 | 3.65 | 1.1 | 4.75 | 6.96 | 6.42 | 3.67 | 5.78
5 | TAGCCTAGCTCAGATCGGGCCAGTATACGCTATA | -0.961 | -1.35 | -1.07 | -1.25 | -1.34 | -1.21 | -0.0455 | -0.972 | -0.749 | -0.992
6 | CGAACTAGGTCATTCACAGGACAGTGAATAGTAA | 4.72 | 3.19 | 0.593 | 2.48 | 0.493 | 4.67 | 7.34 | 6.26 | 3.72 | 5.9
7 | TCTGCTAGGACAGTTGGTCAGCTAACGAGCTGCC | -0.435 | -0.527 | -0.541 | -0.91 | -0.315 | -0.722 | -0.522 | -0.161 | 0.654 | 0.296
8 | CCTCGGAGGACAACAAGAGGTCAGAGCTGCCAGA | 2.12 | 3.5 | 3.68 | 2.35 | -0.358 | 2.82 | 1.01 | 1.62 | -0.0713 | 0.904
9 | CAAACTAGGTCACCGGAACGTCAAAGTCCGCATG | 4.29 | 3.3 | 0.469 | 2.42 | 0.773 | 5.75 | 8.87 | 7.2 | 4.82 | 6.94
10 | CCTACTGGGCCAAACAGGTCATTGATGCCGATAA | 0.606 | 0.905 | 0.657 | 1.55 | -0.709 | 2.56 | 1.79 | 2.18 | 0.412 | 1.43
11 | TGTCAAAGTTCAAGGGTAACGTAAGTATCCACAC | 6.24 | 6.1 | 3.43 | 3.73 | 0.957 | 5.25 | 8.36 | 7.5 | 5.26 | 7.05
12 | ATCTCTAGGTAAAAGTTCAGTGATTCCCGAGGAT | 0.618 | 1.07 | 1.4 | 0.613 | 0.691 | 4.08 | 7.48 | 7.11 | 7.32 | 8.09
13 | CCTTACGGGTCACGAGGTTTTAGCACGACGAGCG | 6.33 | 4.19 | -0.186 | 3.4 | -0.145 | 5.72 | 6.51 | 6.3 | 2.95 | 4.7
14 | AGAATGAGGTTATTAAGGTCAGGGAATTGCGGTC | 4.55 | 4.8 | 3.44 | 3.59 | 0.546 | 4.4 | 3.54 | 4.22 | 1.62 | 3.18
15 | TTACCAAGGTGCAGGTCGTTGATCCCTCTGTAGA | 0.967 | 1.17 | 0.154 | 0.819 | -0.626 | 0.827 | -0.238 | 0.806 | 0.416 | 0.733
16 | AGAACGAGGGCACGCTGAGTTGATAGGAGAGTAG | 0.875 | 0.502 | -0.34 | 0.213 | -0.689 | 2.07 | 2.14 | 1.82 | 0.367 | 1.14
17 | CGTCCAAGGTCATAGGAGGTAAGTGAAGACAGAT | 7.22 | 5.32 | 0.86 | 3.76 | 0.57 | 5.49 | 4.65 | 4.94 | 1.76 | 3.49
18 | CCTTACGGGTCAAGGTTAAAGCACGGGTGGTACG | 5.62 | 3.83 | 0.272 | 3.14 | 0.0143 | 5.08 | 5.05 | 5.34 | 2.38 | 4.5
19 | TGTCAAAGTTCAAAGGTAACGGAAGTATCCACAC | 7.08 | 6.74 | 4.4 | 4.82 | 1.8 | 6.04 | 8.79 | 7.85 | 5.15 | 7.21
20 | ACTATTAGTTGACATAGGGCAACCGATACGACGC | 0.176 | 0.333 | 0.152 | 0.7 | 0.719 | 0.537 | 1.45 | 0.934 | 0.646 | 1
21 | CAAACTAGGTCAAGAGTTCAAAGTCCGCTTCCCG | 5.67 | 5.69 | 6.24 | 4.15 | 1.05 | 6.1 | 9.08 | 7.81 | 6.8 | 8.19
22 | TCTGCTAGGTCACCGATGGTCAGCTAATCTGCTA | 3.75 | 3.3 | -0.47 | 2.07 | -0.343 | 3.82 | 3.64 | 4.04 | 2.09 | 3.11
23 | TAGCCTAGGTCATGGGTCAGTATACCACGCGAAC | 5.1 | 4 | 0.898 | 3.62 | 0.339 | 4.77 | 6.78 | 5.95 | 3.9 | 6.14
24 | ACATGTAGGTTATCGGGTCATTCAGTTTGCGCAT | 3.45 | 3.33 | 1.98 | 3.33 | 1.7 | 4.49 | 6.1 | 5.23 | 2.59 | 4.9
